PKA-R1A act: activators of PKA-R1A complex; PKA-R1A dissociation, Cy5-IP20 fluorescence polarization; scaled: DMSO 0%, 113 µM cGMP 100%; activation, % at 11.4 µM; 340,000 tested, 0.083% active;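 active = percent activation above the mean of all tested compounds plus 3 SD, cut at about 19% in these data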;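 note: higher means more PKAc released from R1A so a rise in polarization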
PKA-R2B act: activates the human PKA-R2B holoenzyme complex. P22694+P31323. PKA-R2B holoenzyme dissociation, Cy5-IP20 fluorescence polarization; R2B truncated from residue 108, S112A mutant; 0% DMSO only, 100% 113 µM cGMP. activation, % at 11.4 µM. 340,000 tested, 0.079% active. AID 504700;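 active = activation above a cutoff set at the mean over all compounds plus 3 SD, cut at about 18% in these data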;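 note: higher means more holoenzyme dissociation and a rise in polarization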
Target sequence (P31323 whole entry, looked up, other chains not shown, the tested form may be a part): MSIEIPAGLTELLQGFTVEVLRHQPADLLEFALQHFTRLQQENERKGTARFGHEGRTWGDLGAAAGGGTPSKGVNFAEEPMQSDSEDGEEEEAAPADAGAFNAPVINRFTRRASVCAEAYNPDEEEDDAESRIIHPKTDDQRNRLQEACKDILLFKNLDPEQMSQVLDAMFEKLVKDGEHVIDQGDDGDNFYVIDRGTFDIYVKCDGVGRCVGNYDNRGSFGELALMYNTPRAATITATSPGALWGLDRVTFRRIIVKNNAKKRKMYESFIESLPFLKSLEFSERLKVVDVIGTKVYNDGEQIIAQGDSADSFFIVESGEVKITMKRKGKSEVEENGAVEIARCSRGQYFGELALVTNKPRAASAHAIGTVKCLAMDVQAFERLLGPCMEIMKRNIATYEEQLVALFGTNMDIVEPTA
MsrA act: activators of bovine methionine sulfoxide reductase A; 360,000 tested, 0.3% active; purified bovine MsrA, absorbance read-out; activation, % at 10.6 µM; AID 602163; in the data active = activation above about 7.5%;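 note: 0% = vehicle and 100% = reference activator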
MsrA inh: inhibitors of bovine MsrA; purified bovine MsrA, absorbance read-out; inhibition, % at 15.5 µM; 360,000 tested, 0.75% active; in the data active = inhibition above about 4.5%;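 note: 0% = vehicle wells with enzyme and 100% = reference inhibitor wells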
R2B FP artifact: counter-screen for PKA-R2B activators: fluorescence polarization artifacts. activation, % at 11.4 µM. AID 504796. 270 tested, 6% active. shares compounds with PKA-R2B act. FP artifact counterscreen; in the data active = activation above about 20%;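 note: Cy5 labelled IP20 peptide probe with compound but no PKA protein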
PKA-R2B act conf: PKA-R2B complex activation, confirmation; shares compounds with PKA-R2B act; fluorescence polarization; activation, % at 11.4 µM; 270 tested, 9% active; AID 504797; in the data active = activation above about 19%
Target sequence (P31323 whole entry, looked up): as the sequence (P31323 whole entry, looked up, other chains not shown, the tested form may be a part) above
* = called active by the depositor; nt = no result shown. Rows were chosen to be rich in hits. Some 1.1% of all compounds tested hit in one or more screens of this group.

SMILES	PKA-R1A act	PKA-R2B act	MsrA act	MsrA inh	others
COc1ccc(/C=N/Nc2nonc2N)cc1OC	-0.2	-7.7	-1.5	3.9
COC(=O)C1=C(C)N(Cc2ccc(Cl)cc2)C(=S)NC1c1cccc(Br)c1 (centres undefined)	nt	nt	nt	1.7
Cc1cc(C)c(S(=O)(=O)N2CCCCC2)c(C)c1N(C)S(=O)(=O)c1ccccc1	3.1	-4.5	9.7*	0.4
CCN1/C(=C(\O)c2ccccc2)C(=O)c2ccccc2S1(=O)=O	-2.2	-5.0	-3.1	4.8*
CCOC(=O)C1CCN(C2=NC(=O)/C(=C/c3ccc(Cl)cc3)S2)CC1	-1.0	-5.3	-2.8	4.7*
CC(C)C1S/C(=N/N=C/c2ccco2)NC1=O (centres undefined)	1.0	-9.0	0.0	4.7*
Cc1ccccc1-c1nnc(SCC(=O)NC2CCS(=O)(=O)C2)n1C (centres undefined)	8.5	19.0*	-4.7	-0.1	R2B FP artifact=6.2;PKA-R2B act conf=2.0
Cc1cc(O)cc(=O)n1-c1ccc(OC(F)F)cc1	nt	nt	nt	-0.2
COC(=O)c1c[nH]n2c(=O)cc(CCl)nc12	5.7	20.1*	-6.9	2.3	R2B FP artifact=-0.4;PKA-R2B act conf=0.9
C[C@H](O)[C@@H]1C(=O)N2CCc3c([nH]c4c(-c5ccccc5)cccc34)[C@@H]2C[C@@H]1N(C)C(=S)NCCc1ccccc1	nt	nt	nt	-1.4
CCOC(=O)C1C(=O)C=C(C)C(C(=O)OCC)C1c1cccc([N+](=O)[O-])c1 (centres undefined)	-6.9	0.9	1.3	4.6*
O=C(Nc1ccc(O)cc1)c1cc2ccccc2c(=O)s1	4.5	0.4	1.1	4.7*
CCOC(=O)C(=CNc1ccc2c(c1)CCN2C(C)=O)C(=O)OCC	-3.7	-3.5	-4.8	4.9*
Cc1ccc(C(=O)NCC(=O)N2CCN(c3ccccc3)CC2)cc1	15.9	21.3*	-3.1	1.4	R2B FP artifact=-2.8;PKA-R2B act conf=-2.9
CCc1nnc(N/N=C/c2c(Cl)cccc2Cl)n1N	0.6	-13.6	5.3	-0.2
COc1cc(C(=O)Nc2ccccc2SCc2cc(=O)n3nc(C)sc3n2)cc(OC)c1OC	-7.8	8.1	-3.6	0.7
O=C(/C=C/c1ccccc1)c1ccccc1	-4.4	-0.8	-4.5	-0.1
CN(C)c1ccc(-c2nnc(-c3ccccc3F)o2)cc1	7.2	-10.9	4.0	4.6*
C[C@H](O)[C@@H]1C(=O)N2CCc3c([nH]c4c(-c5ccccc5)cccc34)[C@@H]2C[C@@H]1N(C)C(=O)NC1CCCCC1	nt	nt	nt	3.3
O=C(O)c1ccc2c3c(cccc13)C(=O)N(c1ccccc1)C2=O	-3.4	1.1	-6.9	4.1
CCCCNC(=O)CC1S/C(=N/N=C/c2ccc(OC)cc2)NC1=O (centres undefined)	5.0	-6.3	-1.2	0.6
COc1cc(OC)c(-c2sc(Nc3ccccc3)n[n+]2-c2ccc(F)cc2)cc1OC	-2.4	-5.8	-10.7	4.6*
COc1ccc(C(CC(=O)N2CCCC2)c2c(OC)cc(OC)c3c(-c4ccccc4)cc(=O)oc23)cc1 (centres undefined)	4.2	-1.8	9.0*	0.0
O=C(OCc1ccc(F)cc1)c1cc(=O)c2ccccc2o1	5.8	20.6*	-1.5	-0.8	R2B FP artifact=1.2;PKA-R2B act conf=4.0
CN(C)c1ccc(C2N3CC4(C)CN2CC(C)(C3)C4O)cc1 (centres undefined)	2.3	3.9	-9.5	5.5*
SMILES	PKA-R1A act	PKA-R2B act	MsrA act	MsrA inh	others
N#Cc1ccccc1NC(=O)CSc1ccc([N+](=O)[O-])cn1	-6.6	-0.3	-3.7	0.8
C#CCOc1ccc(CNC[C@H]2O[C@@H](n3ccc(N)nc3=O)[C@H](O)[C@@H]2O)cc1	-26.2	-10.9	0.0	-0.6
Cc1ccc(NC(=O)/C(=C\c2ccc3c(c2)OCO3)NC(=O)c2ccco2)cc1	-1.9	-3.7	-6.8	4.5*
O=C1C(Cl)=C(NCCN2CCCCC2)C(=O)c2ccccc21	-8.4	4.0	17.9*	nt
COc1ccc(-c2noc(CN(C(=O)c3ccc4c(c3)OCO4)C(C)C)n2)cc1OC	8.9	18.7*	-5.2	-0.2	R2B FP artifact=-0.7;PKA-R2B act conf=-4.8
Cc1ccc(/C=C2\SC(N3CCCC3)=NC2=O)cc1	nt	nt	nt	4.6*
CC(C)C(=O)Nc1ccc(-c2nc3ncccc3o2)cc1	6.1	3.3	1.0	4.6*
N=C(N)N=Nc1c(O)[nH]c2ccc(Br)cc12	4.3	-3.4	-1.4	4.6*
CC(=O)N1C[C@H]2CON(C)[C@H]2C[C@H]1c1ccccc1-c1ccccc1	nt	nt	nt	-0.3
c1csc(-c2nc(CN3CCSCC3)cs2)c1	-5.7	-0.6	-2.3	2.1
COc1ccccc1CCn1cnc(-c2ccccc2)c1CC(C)C	nt	nt	nt	0.2
COCCNC(=O)CN(Cc1ccccc1)C(=O)CCC(=O)Nc1nccs1	0.0	19.1*	-0.5	-0.2	R2B FP artifact=2.4;PKA-R2B act conf=-4.3
CN(CCc1ccccn1)C(=O)[C@@H](Cc1ccccc1)NC(=O)[C@H]1O[C@@H](n2ccc(=O)[nH]c2=O)[C@H](O)[C@@H]1O	nt	nt	nt	-1.1
O=C(c1ccco1)N1N=C(c2cccs2)CC1c1ccccc1O (centres undefined)	-4.9	-12.1	-5.2	5.9*
COc1ccc(/C=C/C(=O)NC(=S)Nc2ccc(S(=O)(=O)Nc3cc(OC)ncn3)cc2)cc1	nt	nt	-3.0	0.7
Clc1cccc(-c2ccc(/C=N/n3cnnc3)o2)c1	-8.2	-7.3	-12.0	4.6*
CC1OC(CC(=O)O)CC2=C1C(=O)c1c(O)cccc1C2=O (centres undefined)	-0.8	-9.4	66.9*	9.9*
C=CCn1c(SCN2C(=O)c3ccccc3C2=O)nc2ccc(Cl)cc2c1=O	3.2	18.7*	-10.6	-0.5	R2B FP artifact=0.0;PKA-R2B act conf=2.8
N#CC(c1ccccc1)C(CC(=O)c1ccccc1)c1ccccc1 (centres undefined)	-5.0	9.1	-2.3	-0.8
Cc1c(CC(=O)NCC(=O)O)c(=O)oc2cc3c(cc12)CCC(C)(C)O3	-0.8	7.7	-3.6	4.6*
CN(C)C1CN(Cc2cn(Cc3ccc(C(F)(F)F)cc3)nn2)S(=O)(=O)C1 (centres undefined)	nt	nt	-4.3	-0.2
CCN(CC)C(=O)c1sc2nc(Cc3ccccc3)[nH]c(=O)c2c1C	-8.1	-2.1	-9.8	0.6
O=C(CCCN1C(=O)c2cccc3cccc(c23)C1=O)N1CCN(c2ccccc2)CC1	2.5	-6.3	-9.4	1.0
Cc1nc2scc(C)n2c(=O)c1S(=O)(=O)Nc1ccc(F)cc1	11.8	21.7*	-5.1	2.2	R2B FP artifact=4.4;PKA-R2B act conf=1.8
Cc1cc(NC(=O)Cc2cn(C)c3ccccc23)ccc1Nc1cccnc1	nt	nt	nt	0.5
NC(=O)CC(NC(=O)c1ccc(Br)cc1)c1ccc(N2CCC(Cc3ccccc3)CC2)c([N+](=O)[O-])c1 (centres undefined)	-0.6	18.5*	-12.1	1.2	R2B FP artifact=9.8;PKA-R2B act conf=10.8
COc1cc(Nc2ccc(C)cc2)c([N+](=O)[O-])nc1[N+](=O)[O-]	4.2	4.4	-1.5	2.1

Screening data: PubChem BioAssay, The Scripps Research Institute Molecular Screening Center
